HCMV inh = human cytomegalovirus inhibition. 410,000 tested, 4.5% active. HFF cells, HCMV-luciferase reporter, 72 h; hits give low values. AID 1259415. activity change, negative = inhibition, % at 57.5 µM; in the data active means activity change below about -60%; inconclusive means no clear call, values can overlap the other calls; inactive means above about -39%
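Screen run at 2 compound doses on HFFs infected with reporter HCMV, MOI 1 PFU/cell. Luciferase activity from cell lysates at 72 h post infection gave inhibition relative to buffer-only and Salinomycin wells.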
FMDV inh = antivirals against foot and mouth disease virus. FMDV antiviral cell-based qHTS. Potency, µM (series often up to 57.9 µM), for the others: top-dose activity change, negative = inhibition, actives largely listed as inhibitors. 410,000 tested, 1.2% active. AID 1159524; calls by dose curve; tested in HEK293T cells; further: read-out not given here; potency means the concentration at half of the fitted maximal effect; nearly all actives have a fitted effect of over 45% in size
Giardia FBPA inh = Giardia lamblia aldolase inhibition. Potency, µM (series often up to 59.6 µM), without a hit: at the highest dose activity, negative = inhibition, hits mostly inhibitors. A8B2U2. 290,000 tested, 0.71% active. AID 2451. purified Giardia FBPA; further: potency means the concentration at half of the fitted maximal effect; nearly all actives have a fitted effect of over 55% in size
Target sequence (A8B2U2 whole entry, looked up): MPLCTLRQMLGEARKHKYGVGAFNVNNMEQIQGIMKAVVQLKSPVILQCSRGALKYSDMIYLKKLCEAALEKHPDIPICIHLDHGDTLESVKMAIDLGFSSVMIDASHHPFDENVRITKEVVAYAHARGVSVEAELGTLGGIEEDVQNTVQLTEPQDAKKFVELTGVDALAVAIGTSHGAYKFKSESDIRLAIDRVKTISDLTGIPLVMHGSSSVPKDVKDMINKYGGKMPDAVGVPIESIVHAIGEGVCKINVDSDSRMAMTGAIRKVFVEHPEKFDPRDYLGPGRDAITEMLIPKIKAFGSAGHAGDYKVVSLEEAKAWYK
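Giardia FBPA (40 nM reagent) was preincubated 10 min at RT with compound (up to 57.5 uM final), then substrate plus GAPDH/TPI/NAD/arsenate coupling system with diaphorase/resazurin was added; resorufin fluorescence (525/598 nm) was read after 20 min.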
Tb PYK inh = inhibitors of Trypanosoma brucei pyruvate kinase; TbPYK enzyme, Kinase-Glo Plus ATP luminescence, 45 min; Potency, µM (highest dose often 76.8 µM), without a hit: at the highest dose activity, negative = inhibition, usual class: inhibitors; 410,000 tested, 0.12% active; further: potency means the concentration at half of the fitted maximal effect; nearly all actives have a fitted effect of over 50% in size
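In this concentration-response screen, enzyme-free wells defined baseline while DMSO plates tracked drift. Each reaction combined TbPYK, substrate, compound and 130 uM ADP for 45 min at room temperature. Kinase-Glo Plus luminescence gave the signal.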
Sm TGR inh = blocks Schistosoma mansoni thioredoxin glutathione reductase; purified TGR, DTNB reduction, TNB absorbance 405 nm; Potency, µM (titrated, usually from 114 µM), for inactives: top-dose activity change, negative = inhibition, actives largely listed as inhibitors; 360,000 tested, 3% active; further: potency means the concentration at half of the fitted maximal effect; nearly all actives have a fitted effect of over 60% in size
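TGR 20 nM + NADPH 100 uM (dispensed conc.), cpd preinc 15 min RT; start with NADPH (500 uM addition) then DTNB (15 mM addition). Kinetic TNB absorbance, 405 nm filter. Four-parameter Hill fit across titration.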
RE007 growth inh = less growth of the S. pombe RE007 Vpr strain; Potency, µM (titrated, usually from 92.2 µM), for the others: top-dose activity change, negative = less growth, hits mostly inhibitors; S. pombe RE007 Vpr strain, BacTiter-Glo ATP luminescence, 24 h; 360,000 tested, 0.21% active; active means well fitted falling curve with a large enough effect; inconclusive means small, poorly fitted or top-dose-only effect; inactive means no such curve, though single readings can be large or run the other way; further: potency means the concentration at half of the fitted maximal effect; nearly all actives have a fitted effect of over 50% in size
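Fission yeast strain RE007, carrying one chromosomally integrated HIV-1 vpr copy, was seeded at OD 0.01 in PMG+AL medium with 23 nL pinned compound. After 24 h at 30 °C and 99% humidity, viability was read by BacTiter-Glo luminescence.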
* = called active by the depositor; ? = inconclusive; / = no result given; + = active, no number; [ ] = remark or other dose. In the library only some 7.7% were active in any assay of this set; here they are far more common. Unless noted, the call rests on the fitted dose curve; in most records, active means well fitted curve in the direction sought with a large enough effect; inconclusive means small, poorly fitted or top-dose-only effect, or another doubt; inactive means no such curve, though single readings can be large; an effect the other way counts as inactive or inconclusive. On the % scale 0 is the no-effect control and ±100 the full control effect.

SMILES	HCMV inh	FMDV inh	Giardia FBPA inh	Tb PYK inh	Sm TGR inh	RE007 growth inh
COc1ccc(NC(=O)c2cc3c(=O)n(Cc4cccnc4)ccc3nc2C)cc1Cl	-8	-12%	/	6%	20%	/
COc1cccc2sc(N(Cc3cccnc3)C(=O)C3CCCCC3)nc12	-32	-7%	/	8%	1%	/
COc1ccc(-c2cn3c(n2)sc2cc(C(=O)Nc4cccc(SC)c4)ccc23)cc1	/	21%	/	-3%	-5%	/
O=C(O)CCCN1C(=O)/C(=C\c2ccccc2OCc2ccccc2)SC1=S	?	10%	/	5%	3%	-23%
COc1ccc(OC)c(NCc2cccn2-c2nnc(N3CCCCC3)s2)c1	?	11%	/	-18%	-15%	/
O=C(NCc1ccco1)c1cc2ccccc2c(=O)o1	-36	31%	0%	2%	?	-27%
Cc1nn(Cc2ccccc2)c(Cl)c1C(=O)Nc1ccc(OC(F)(F)F)cc1	-69*	-26%	0%	-2%	-2%	-5%
CCC1CO/C(=C(\C(Cl)=C(Cl)Cl)[N+](=O)[O-])N1Cc1ccc(Cl)nc1 (stereo not given)	-16	-6%	-22%	-5%	0%	5%
CC(C)CC1NC(=O)N(CC(=O)Nc2ccccc2-c2ccccc2)C1=O (stereo not given)	-14	4%	-2%	0%	2.2µM*	4%
CCC[C@H]1[C@@H](NC(=O)Nc2cccc(C#N)c2)CC[C@@]23CCCN2C(=O)CCC[C@@H]13	-17	/	/	/	/	/
CCNc1nc2c(c(=O)n(C)c(=O)n2C)n1Cc1ccc(F)cc1	-36	?	/	1%	7%	/
CC(=O)c1ccccc1NC(C(=O)Nc1ccc2c(c1)OCCO2)c1cccs1 (stereo not given)	-64*	/	/	/	/	/
COC(=O)c1ccc(-c2cccc3c2OC(CNC(=O)c2ccc4c(c2)OCCO4)C3)nc1 (stereo not given)	/	11%	/	/	/	/
O=C1C(c2nnnn2-c2ccc(F)cc2)N(C2CC2)C(=O)N1c1ccccc1 (stereo not given)	-6	/	/	/	/	/
CCN(CC)Cc1cc(O)c(CN(CC)CC)cc1O	-26	-9%	5.6µM*	10µM*	3.2µM*	-3%
Nc1ccc2cc3[nH]c4cc(N)ccc4c3nc2c1	-98*	-19%	/	0%	/	?
CCO[C@H]1OC(C(=O)NCc2ccccc2)=C[C@@H](c2ccc3c(c2)OCO3)[C@@H]1CCCO	-68*	-15%	12%	-2%	1%	-5%
COc1cc(NC(=O)CNC(c2ccccc2)c2ccccc2)cc(OC)c1OC	-1	?	1%	-8%	-8%	-2%
O=C1/C(=C/c2ccc(O)cc2)SC(=S)N1Cc1cccnc1	?	-1%	2%	3%	-10%	-4%
CN(C)CCn1cnc2c(c1=N)C(c1ccccc1)c1ccc3ccccc3c1O2 (stereo not given)	-98*	0%	4%	2%	-10%	6%
COCCn1cnc2c1-c1ccc(OC)c(c1)OC/C=C\COc1cccc-2c1	/	/	-7%	/	/	/
COc1ccc(-n2cc(-c3ccccc3)[nH]c2=S)cc1	3	0%	2%	?	3%	15%
Cc1ccc(NC(=S)/N=C(\N)Nc2nc(C)c3cc(C)ccc3n2)c(C)c1	-86*	-19%	12%	-10%	-11%	/
CCOc1ccccc1NC(=O)Nc1cc2c(cc1N1CCCCC1)n(CC)c(=O)n2CC	-62*	0%	/	-10%	-12%	/
Cc1cc(Br)c2nc(-c3ccc(F)cc3)c(Cc3cccc(Cl)c3)n2c1	71	/	/	/	/	/
SMILES	HCMV inh	FMDV inh	Giardia FBPA inh	Tb PYK inh	Sm TGR inh	RE007 growth inh
Cc1ccccc1-n1nc(CO)c(C(=O)NCCc2ccccc2)n1	-27	-20%	/	-9%	3%	/
O=C(N/N=C/c1ccccc1)c1c(O)c2ccccc2[nH]c1=O	-92*	1%	12%	0%	-6%	?
CCCCc1ccc(Nc2ncnc3c2cnn3-c2ccc(C)cc2)cc1	-11	2%	/	3%	0%	/
Cc1ccc2ncc(C(=O)c3ccc(C)c(C)c3)c(S(=O)(=O)c3ccccc3)c2c1	-92*	-17%	/	0%	1%	/
O=[N+]([O-])c1ccc(-c2ccccc2)c([As](=O)(O)O)c1	-91*	-24%	1%	1%	2µM*	/
Cc1[nH]c2ccc(C(=O)Nc3ccncc3)cc2c1C	-63*	-22%	-8%	2%	0%	-17%
COc1ccc(OC)c(N(CC(=O)NCCSCc2ccco2)S(=O)(=O)c2ccccc2)c1	-29	-22%	/	-6%	45µM*	-1%
COc1ccc(OC)c(S(=O)(=O)N2CCC(C(=O)Nc3cccc(C(F)(F)F)c3)CC2)c1	?	25µM*	-1%	-2%	-1%	17%
CCOc1ccc(C(=O)CC(C(=O)O)N2CCN(Cc3ccccc3)CC2)cc1 (stereo not given)	/	-9%	/	-13%	7.9µM*	-5%
O=C1/C(=C\c2cccc(O)c2)SC(=S)N1Cc1ccccc1	-74*	0%	2%	0%	0%	-27%
O=[N+]([O-])c1cc(-c2nc(-c3ccccc3)no2)ccc1N1CCCC1	-80*	-12%	/	0%	-6%	/
CCc1c(-c2n[nH]c(=S)n2Cc2ccccc2)csc1C	-13	?	16%	?	-3%	4%
Cc1ccc(NC(=O)c2sc3nc4c(cc3c2N)CN(Cc2ccccc2)CC4)cc1	-63*	-20%	/	-3%	2%	/
COc1ccc(C2NC(=O)NC(O)(C(F)(F)F)C2C(=O)c2ccc(F)cc2)cc1 (stereo not given)	9	-9%	5%	-9%	45µM*	5%
Nc1c(C(=O)NCCN2CCOCC2)c2nc3ccccc3nc2n1-c1ccc2c(c1)OCO2	?	/	3%	13%	5%	8%
Cc1ccc(C(=O)N2CCC(C(=O)c3ccc(Cl)cc3)CC2)cc1	-25	-22%	-27%	-2%	-2%	-7%
CCC1=[N+](CC(=O)c2ccc(C)cc2)CCn2c(C)ccc21	-63*	-23%	3%	-12%	-34%	1%
COc1ccc2nc(N/C(N)=N/C(=S)Nc3c(C)cccc3C)nc(C)c2c1	-71*	22%	-4%	-2%	6%	-7%
Cc1cc(N2CCCCC2)nc(N2CCCCC2)n1	-61*	-18%	2%	3%	1%	-4%
COc1cc(=O)n2c(c1C(=O)NCc1ccc3c(c1)OCO3)CCN(C(=O)c1cccc(F)c1)CC2	/	-12%	/	/	/	/
Cc1ccc(/C=C2\C(=O)NC(=S)N(c3cccc(F)c3)C2=O)o1	-2	?	-23%	?	0.71µM*	-5%
O=C(NCc1cccnc1)c1ccc(-c2ccc(F)c(F)c2)c2ccoc12	-85*	?	/	7%	/	-15%
N#Cc1c(Cl)nc(Cl)c2c1CCN(Cc1ccccc1)C2	-5	?	-15%	-3%	35µM*	-4%

Screening results deposited in PubChem BioAssay by National Center for Advancing Translational Sciences (NCATS).
